Entries with a potency or affinity are not part of this list. A number with no mark means an inactive call. No rule for the calls is given here.

The test is described as follows: viability loss in HEK293 cells – cell-based, plate reader, cherry-picked samples, cytotoxicity control, dose response (AID 743446). The conditions noted are these: active compounds read low; at 26 µM unless noted.
For the compound `O=C1OCCC1Sc1nnc(-c2ccc(Cl)cc2Cl)o1` (stereo not drawn), the max activity is 7.96% [at 0.8 µM].

For `O=C(CC1CS(=O)(=O)CC1CC(=O)Nc1ccc2c(c1)OCCO2)Nc1ccc2c(c1)OCCO2` (stereo not drawn), the max activity was 38.3% [at 0.8 µM]. Regarding `Cc1cc(C(=O)COC(=O)C2CC2)c(C)n1-c1ccc(F)cc1`, the max activity was 9.72% [at 12 µM]. Take `CC(C)(C)c1ccc(C(=O)NCCOc2ccccc2F)cc1`: the max activity was 23.5%. In the case of `Cc1cc(C)c(C)c(S(=O)(=O)N2CCN(c3ncnc4ccccc34)CC2)c1C` it was 62% [at 1.6 µM]; in that of `CN(C)c1ccc(C(=O)Nc2nc3c(s2)CCCC3)cc1`, -30%. For `CSc1ccc(NC(=O)Nc2cc(C)ccn2)cc1`, the max activity was 12.9% [at 0.05 µM].

Take `O=C(CN1C(=O)c2ccccc2S1(=O)=O)Nc1ncc(Cl)cc1Cl`: the max activity is -12.9% [at 1.6 µM]. In the case of `O=C(Nc1cc(S(=O)(=O)Nc2ccccc2Cl)ccc1O)c1ccc(F)cc1F` it was -13.9% [at 0.8 µM]. Regarding `O=C(Nc1nc2ccccc2[nH]1)c1ccc(Cl)cc1`, the max activity is 71.5% [at 0.8 µM]. `C[C@H](CO)N1C[C@H](C)[C@H](CN(C)C(=O)Nc2ccccc2)OCCCC[C@H](C)Oc2ccc(NC(=O)Nc3ccccc3)cc2C1=O`: the max activity is 21.5%. In the case of `Cc1c(NC(=O)c2ccc(-c3ccccc3)cc2)cccc1C(=O)O`, the max activity was 41.3%. `Cc1ccc(C(=O)Nc2ccc3c(c2)OCCO3)cc1`: the max activity is 17.1% [at 0.05 µM]. In the case of `O=C(Cc1ccccc1Cl)Nc1cccnc1`, the max activity is 17.2% [at 0.1 µM]. As to `Cc1oc(-c2ccc3c(c2)OCCO3)cc1C(=O)O`, the max activity is -18.6%. As for `O=C(Cc1ccncc1)NCC[C@H]1CC[C@H](NC(=O)C2CCCC2)[C@H](CO)O1`, the max activity is 13.9% [at 0.1 µM].

Turning to `CCc1nnc2cccc(Cl)n12`, the max activity was -9.24% [at 1.6 µM]. As for `O=C(NCCc1ccccc1)c1ccc2c(c1)OCO2`, the max activity was 21.8% [at 12 µM]. Then `COc1cccc(-c2ccc(C3[C@@H]4CN(C(=O)C5CC5)C[C@H]3N4)cc2)c1` (stereo partly drawn), with 15.1% [at 3 µM]; and `C[C@@H]1CN([C@@H](C)CO)C(=O)c2cc(NS(=O)(=O)c3ccc(F)cc3)ccc2O[C@H]1CN(C)Cc1ccc(-c2ccccc2)cc1`, with -27.1%. Turning to `c1nc(CCO[C@H]2CCCCO2)cc2cc3c(cc12)OCO3`, the max activity is 9.43%. With `CO[C@@H]1CN(C)C(=O)c2ccc(NC(=O)C3CC3)cc2OC[C@@H](C)NC[C@@H]1C`, the max activity was 12% [at 3 µM]. Take `COc1cccc(-c2cc(C(=O)N3CCCCCC3)no2)c1`: the max activity was -9.64% [at 12 µM].

Consider `C[C@H](CO)N1C[C@H](C)[C@H](CN(C)Cc2ccncc2)Oc2ncc(C#CCC3CCCCC3)cc2C1=O`, for which the max activity was 18.1% [at 3 µM]. In the case of `Cc1ccc(-c2cc(C(=O)N3CCOCC3)no2)cc1`, the max activity is -12% [at 6 µM]. `COc1ccc(-c2cn3cc(C)ccc3n2)cc1F`: the max activity was 44.7% [at 12 µM].

For the compound `Nc1ccc(-c2nc3ccc(N)cc3s2)cc1`, the max activity was 53.7%. Then `CCOc1ccc(-c2cnc3ccccc3n2)cc1`, with 16.5% [at 0.38 µM]. With `Cc1ccccc1C(=O)Nc1nnc(-c2ccco2)s1`, the max activity is -13.7% [at 12 µM]. Regarding `Cc1ccc(NC(=O)c2ccc3c(c2)OCCO3)cc1C`, the max activity is 32.4% [at 0.38 µM]. Then `O=C(NCc1ccc(F)cc1)c1cc(C2CCCCN2S(=O)(=O)c2cccs2)on1` (stereo not drawn), with 15.1% [at 0.38 µM]; and `CC(=O)Nc1ccc(S(=O)(=O)c2ccnc3cc(Cl)ccc23)cc1`, with -26.3% [at 12 µM]; and `Cn1c(=O)c2cc(NC(=O)NCc3ccccc3)ccc2n1C/C=C/c1ccccc1`, with 34.9% [at 1.6 µM].

Regarding `Cc1ccc(CNS(=O)(=O)c2ccc3c(c2)CCN3C(=O)CCCC(=O)O)cc1`, the max activity is 14.5% [at 6 µM]. `O=C(O)c1ccc(N/N=C/c2ccc3ncccc3c2)cc1`: the max activity was 14.9% [at 12 µM]. Consider `O=C(Nc1ccc(N2CCOCC2)c(S(=O)(=O)Nc2ccccc2Cl)c1)c1ccc(F)cc1`, for which the max activity was -18.2% [at 0.1 µM]. As to `CNCc1ccccc1Sc1ccc(O)c(O)c1`, the max activity was -16.4%.

On to `Cc1ccoc1C(=O)Nc1ccc2ccccc2c1`, for which the max activity was -16.8% [at 0.1 µM].

The record behind these values is PubChem BioAssay AID743446 (Broad Institute, 2014).
